What all share (assay): NCI-60 one-dose screen, 48 h (100 = growth as untreated, 0 = no growth, -100 = all killed)
Conditions in all cases: 10 µM unless noted

Test [1] deals with HCT-15 colon.
The subject of test [2] is HT29 colon.
The test system of test [3] is SNB-75 CNS.
Test [4] relates to SNB-19 CNS.
In test [5] the test system is U251 CNS.
For test [6], the system named is PC-3 prostate.
Test [7] has as its system SK-MEL-5 melanoma.
Test [8] relates to UACC-62 melanoma.
Test [9] deals with LOX IMVI melanoma.
For test [10], the system named is SK-MEL-28 melanoma.

This is part of a sample that, as a whole, favours compounds with a hit. Of some 83,000 tested, about 20% had one in any assay.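 For each line, cells grew in 96-well plates with the test compound present at a single concentration for 48 hours.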 A number with no mark means an inactive call. Activity calls are given as the source filed them. The calls were made as follows: active = growth percent below 10; inactive = the rest.

In the case of `CC/C=C/C/C=C/C/C=C/C/C=C/C/C=C/C/C=C/CCC(=O)Nc1ccn([C@@H]2O[C@H](CO)[C@@H](O)C2(F)F)c(=O)n1`, the growth was 41.7% in [1]; 36.4% in test [2]; 37.4% in test [3]; 7.11% (active) in [4]; 22.4% in test [5]; 41% in test [6]. Also, the growth in test [7] is 31.3%; in [8], -12.3% (active); in [9], -49.9% (active); in [10] it was 74.9%.
`Cc1cccc(Cc2cnc(NC(=O)c3ccc4nnsc4c3)s2)c1`: the growth in test [1] is 68.6%; in test [2], 82.8%; in test [3], 105%; in [4] it was 96.1%; in test [5], 88.7%; in test [6] it was 66.1%. Also, the growth in test [7] was 97.3%; in test [8] it was 35.3%; in test [9], 34.6%; in [10], 103%.
For `COc1cc(/C=C/C(=O)c2ccc(Nc3nc(Nc4ccc(F)cc4)nc(Nc4ccc(Cl)cc4)n3)cc2)cc(OC)c1OC`, the growth in [1] was 55%; in test [2], 3.82% (active); in [3] it was 0.259% (active); in [4], 101%; in test [5], 27.5%; in test [6], 21.4%. For the same molecule, the growth in test [7] was 33.5%; in test [8], 56.5%; in test [9], 37.3%; in test [10], -32.9% (active).
Turning to `Cn1cc2c(c1)-c1nc(Nc3ccccc3)ncc1CC2`, the growth in test [1] was 45.9%; in test [2], 79.9%; in test [3], 75.7%; in [4], 69.4%; in [5], 59.7%; in test [6] it was 58.5%. In addition, the growth is 73.2% in test [7], 51.1% in [8], 49.6% in test [9] and 99.9% in [10].
In the case of `COC(=O)[C@]12CC[C@@H](C)[C@H](C)[C@@H]1C1=CC[C@@H]3[C@@]4(C)C(C=O)=C[C@@](C)(COC(=O)/C=C/c5ccccc5)[C@@H]4[C@H](O)C[C@@]3(C)[C@]1(C)CC2`, the growth in [1] is 2.39% (active); in test [2], -22.9% (active); in test [3], 2.38% (active); in test [4], 49.4%; in test [5], 2.16% (active); in test [6], 12%. The growth is -64.4% (active) in [7], -29.7% (active) in test [8], -95.5% (active) in test [9] and -12.5% (active) in test [10].
Turning to `Nc1n[nH]c2cc(F)c([C@@H]3Nc4c(F)cc5[nH]ncc5c4[C@H]4C5CCC(C5)[C@@H]34)cc12` (some centres undefined), the growth in test [1] is 6.76% (active); in [2], 17%; in test [3], -20.9% (active); in test [4], 53.1%; in [5], 33.2%; in test [6] it was 22.5%. For the same molecule, the growth was 8.05% (active) in test [7], 35.3% in [8], 20.2% in [9] and 52.8% in test [10].
Consider `COc1ccccc1CNCCCN1C(=O)c2ccc3c4c(ccc(c24)C1=O)C(=O)N(CCCNCCCCN)C3=O`, for which the growth was 12.7% in test [1]; -23.9% (active) in test [2]; -95.3% (active) in test [3]; -57.8% (active) in [4]; -67.4% (active) in test [5]; -11.8% (active) in test [6]. Moreover, the growth in test [7] was -98.3% (active); in test [8] it was -60.1% (active); in test [9] it was -16.3% (active); in [10] it was -94.1% (active).
For the molecule `CCN(CC)c1ccc(C(=O)c2ccc(N(CC)CC)cc2)cc1`, the growth is 27.4% in test [1]; 4.92% (active) in test [2]; -11.9% (active) in test [3]; 38.7% in test [4]; 20.8% in test [5]; 26.4% in test [6]. For the same molecule, the figures for the growth in test [7], in test [8] and in [10] were 23.7%, 37.6% and 51.3%, respectively.
As to `COC(=O)CCC1=C(C)C2=NC1=CC1=NC(=CC3=NC(=Cc4[nH]c(/c(=C(/C)O)c4C)=C2)C(C(C)=O)=C3C)C(C)=C1CCC(=O)OC`, the growth was 99.8% in test [1]; 107% in test [2]; 90.6% in [3]; 97.3% in test [4]; 98.9% in test [5]; 83.7% in test [6]. Also, the growth in test [7] was 103%; in test [8] it was 97.2%; in test [10], 115%.
As to `COC(=O)[C@]12CC[C@@H](C)[C@H](C)[C@@H]1C1=CC[C@@H]3[C@@]4(C)C(C=O)=C[C@@](C)(COS(C)(=O)=O)C4[C@H](O)C[C@@]3(C)[C@]1(C)CC2` (some centres undefined), the growth in [1] was -70.3% (active); in [2], -85.2% (active); in [3], -92.1% (active); in test [4], -67.7% (active); in test [5], -96.2% (active); in [6], -36% (active). The growth in test [7] was -91.6% (active); in test [8], -38.4% (active); in [9] it was -97.3% (active); in test [10], -57.7% (active).
In the case of `N=c1sc(Cc2ccc(Cl)cc2)cn1CC(=O)c1ccc(F)cc1`, the growth was 50.4% in test [1]; 70.6% in [2]; 90.3% in test [3]; 88% in [4]; 79.4% in test [5]; 75.5% in test [6]. Further, the figures for the growth in test [7], in test [8] and in test [10] were 62.7%, 9.38% (active) and 87.6%, respectively.
As to `CC(=O)N1C(=S)NC(=O)C1Cn1c(-c2ccccc2)nc2ccccc21` (centres undefined), the growth in test [1] is 98.3%; in test [2], 107%; in test [3] it was 76.2%; in test [4] it was 93.3%; in test [5] it was 101%; in [6], 97.8%. Moreover, the growth in test [7] was 99.1%; in test [8], 91.5%; in [10] it was 106%.
Consider `CC(=O)OC[C@H]1OC(Sc2sc(C(=O)c3ccc(Br)cc3)c(N)c2-c2nc3ccccc3s2)[C@H](OC(C)=O)[C@@H](OC(C)=O)[C@@H]1OC(C)=O` (some centres undefined), for which the growth in test [1] is 59.8%; in test [2] it was 63.1%; in test [3], -16.7% (active); in [4], 75.2%; in [5] it was 57.6%; in test [6], 71.3%. In addition, the growth is 22.1% in [7], 89.3% in test [8] and 70.7% in test [10].
`O=C(CCc1nnc(CN(c2ccccc2)c2ccccc2)o1)c1nc2ccccc2[nH]1`: the growth is 97.4% in test [1]; 93.4% in [2]; 86.9% in test [3]; 92.7% in test [4]; 94.9% in test [5]; 76.3% in test [6]. Also, the growth in [7] was 99.4%; in [8], 69.4%; in [10] it was 112%.

Values taken from PubChem BioAssay (NCI).
